# Source: ChEMBL document CHEMBL3988442, “University of Dundee, Small-Polar-MMV Screening Library” (2021)
# For some of these results: Measured potencies and affinities stand elsewhere.
# Experiments:
# Set-up in all cases: scale not given: direction of the effect not stated beside the values
# [1] = target: Protein translocase subunit SecA (Escherichia coli (strain K12)) (UniProt P10408); experiment: Assay to Identify E. coli SecA ATPase Inhibitors; format: functional; settings: 30 µM
# [2] = target: T1, Ubiquitin-activating enzyme e1, putative (Leishmania donovani (strain BPK282A1)) (UniProt E9BSI1); experiment: Leishmania donovani Ubiquitin Activating Enzyme (LdE1); format: functional; settings: 30 µM
# T1 sequence (whole entry): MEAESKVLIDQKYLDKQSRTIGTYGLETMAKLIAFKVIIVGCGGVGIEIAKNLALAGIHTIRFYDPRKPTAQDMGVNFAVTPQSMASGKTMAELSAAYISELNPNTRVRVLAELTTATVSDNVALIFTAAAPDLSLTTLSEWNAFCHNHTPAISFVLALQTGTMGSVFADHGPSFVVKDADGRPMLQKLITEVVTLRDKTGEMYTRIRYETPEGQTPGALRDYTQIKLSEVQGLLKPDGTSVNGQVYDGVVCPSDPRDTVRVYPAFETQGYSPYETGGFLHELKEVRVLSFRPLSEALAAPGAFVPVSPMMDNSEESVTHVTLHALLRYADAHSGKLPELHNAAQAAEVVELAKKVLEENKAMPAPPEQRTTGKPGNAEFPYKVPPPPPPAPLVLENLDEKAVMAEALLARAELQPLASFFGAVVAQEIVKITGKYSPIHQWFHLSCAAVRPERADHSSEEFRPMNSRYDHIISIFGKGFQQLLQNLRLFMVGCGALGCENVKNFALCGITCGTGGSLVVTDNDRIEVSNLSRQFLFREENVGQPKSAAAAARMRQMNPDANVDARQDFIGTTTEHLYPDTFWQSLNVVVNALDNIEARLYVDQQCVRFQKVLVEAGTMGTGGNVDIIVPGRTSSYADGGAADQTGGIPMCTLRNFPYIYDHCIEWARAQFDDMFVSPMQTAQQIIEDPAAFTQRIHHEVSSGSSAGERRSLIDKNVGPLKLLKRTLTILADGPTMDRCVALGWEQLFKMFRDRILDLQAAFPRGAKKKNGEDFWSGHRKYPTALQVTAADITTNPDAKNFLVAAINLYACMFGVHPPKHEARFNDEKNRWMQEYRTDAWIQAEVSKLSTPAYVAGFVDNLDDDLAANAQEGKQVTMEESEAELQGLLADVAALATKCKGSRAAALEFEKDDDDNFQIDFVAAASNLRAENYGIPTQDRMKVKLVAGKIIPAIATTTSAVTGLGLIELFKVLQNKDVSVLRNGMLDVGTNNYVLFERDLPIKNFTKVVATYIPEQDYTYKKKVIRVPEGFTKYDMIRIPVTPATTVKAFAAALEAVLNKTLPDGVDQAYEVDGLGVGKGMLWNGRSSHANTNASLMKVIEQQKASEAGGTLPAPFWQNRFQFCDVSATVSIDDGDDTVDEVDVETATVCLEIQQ
# [3] = target: AMP-activated protein kinase, AMPK (Homo sapiens) (UniProt P54646+O43741+P54619+Q9UGJ0+Q9Y478+Q13131+Q9UGI9); experiment: AMP-dependent Kinase enzyme assay. An in vitro enzyme assay that detects ADP turnover that is directly proportional to AMPK activity. This uses naive AMPK that is activated during the assay with MK-8722; format: functional; settings: 30 µM
# [4] = target: Sialic acid-binding Ig-like lectin 9 (Homo sapiens) (UniProt Q9Y336); experiment: Hs-Siglec9 ALPHAscreen SOP 20170721; settings: 10 µM
# Sequence of Sialic acid-binding Ig-like lectin 9 (Homo sapiens) (Q9Y336 whole entry): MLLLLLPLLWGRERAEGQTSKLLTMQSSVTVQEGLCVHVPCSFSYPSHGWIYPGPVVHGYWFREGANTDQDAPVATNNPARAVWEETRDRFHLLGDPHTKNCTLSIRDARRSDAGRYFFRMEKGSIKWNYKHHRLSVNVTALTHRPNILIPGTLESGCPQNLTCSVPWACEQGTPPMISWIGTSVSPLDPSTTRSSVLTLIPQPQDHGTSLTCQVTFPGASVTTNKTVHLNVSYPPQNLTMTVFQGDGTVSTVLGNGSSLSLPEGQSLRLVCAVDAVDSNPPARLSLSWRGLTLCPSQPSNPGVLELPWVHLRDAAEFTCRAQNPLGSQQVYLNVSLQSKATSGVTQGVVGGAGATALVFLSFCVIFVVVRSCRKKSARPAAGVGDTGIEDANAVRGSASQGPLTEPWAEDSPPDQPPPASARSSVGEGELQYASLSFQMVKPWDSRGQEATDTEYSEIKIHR
# Trypanosoma cruzi = experiment: Trypanosoma cruzi phosphomannomutase and mannose-1-phosphate guanylyltransferase assay; format: functional; settings: 10 µM
# [5] = target: T2, Arginase-2, mitochondrial (Homo sapiens) (UniProt P78540); experiment: in vitro enzyme assay to detect the production of urea directly proportional to the activity of Arginase II; format: functional; settings: 33.3 µM; further: in the data most compounds retested in dose-response had high values
# T2 sequence (whole entry): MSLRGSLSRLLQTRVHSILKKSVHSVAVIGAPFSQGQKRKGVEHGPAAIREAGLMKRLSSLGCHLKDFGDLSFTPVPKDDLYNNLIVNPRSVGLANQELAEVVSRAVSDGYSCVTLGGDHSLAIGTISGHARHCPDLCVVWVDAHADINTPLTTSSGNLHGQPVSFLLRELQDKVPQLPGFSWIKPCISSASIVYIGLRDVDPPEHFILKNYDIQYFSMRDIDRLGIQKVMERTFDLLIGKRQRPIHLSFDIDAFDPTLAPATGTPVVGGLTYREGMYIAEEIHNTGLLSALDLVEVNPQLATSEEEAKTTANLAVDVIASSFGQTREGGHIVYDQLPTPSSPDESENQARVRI
# [6] = target: T3, Proteasome subunit beta (Trypanosoma cruzi) (UniProt O96673); experiment: Trypanosoma cruzi proteasome chymotrypsin-like activity (TcProtChymo) assay.; further: in the data most compounds retested in dose-response had high values; format: functional; settings: 9.37 µM
# T3 sequence (whole entry): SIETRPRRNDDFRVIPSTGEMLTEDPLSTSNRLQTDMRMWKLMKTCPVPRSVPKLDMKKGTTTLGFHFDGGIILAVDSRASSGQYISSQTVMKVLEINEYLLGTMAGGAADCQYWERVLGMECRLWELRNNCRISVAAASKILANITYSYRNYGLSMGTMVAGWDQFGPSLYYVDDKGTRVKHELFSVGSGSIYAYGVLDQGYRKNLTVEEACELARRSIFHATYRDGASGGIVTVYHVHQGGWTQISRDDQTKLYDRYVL
# Homo sapiens = species on record: Homo sapiens; experiment: To identify inhibition of the IFN signalling (Jak-Stat) pathway via expression of an eGFP reporter gene under the control of an IFN-stimulated response element (ISRE) containing MxA promoter.; format: functional; settings: 30 µM
# [7] = target: T4, Tyrosyl-tRNA synthetase, putative (Trypanosoma cruzi (strain CL Brener)) (UniProt Q4DSP6); experiment: Trypanosoma cruzi tyrosyl tRNA synthetase (TcYRS) _High Tyrosine SOP; format: functional; settings: 30 µM; further: in the data most compounds retested in dose-response had high values
# T4 sequence (whole entry): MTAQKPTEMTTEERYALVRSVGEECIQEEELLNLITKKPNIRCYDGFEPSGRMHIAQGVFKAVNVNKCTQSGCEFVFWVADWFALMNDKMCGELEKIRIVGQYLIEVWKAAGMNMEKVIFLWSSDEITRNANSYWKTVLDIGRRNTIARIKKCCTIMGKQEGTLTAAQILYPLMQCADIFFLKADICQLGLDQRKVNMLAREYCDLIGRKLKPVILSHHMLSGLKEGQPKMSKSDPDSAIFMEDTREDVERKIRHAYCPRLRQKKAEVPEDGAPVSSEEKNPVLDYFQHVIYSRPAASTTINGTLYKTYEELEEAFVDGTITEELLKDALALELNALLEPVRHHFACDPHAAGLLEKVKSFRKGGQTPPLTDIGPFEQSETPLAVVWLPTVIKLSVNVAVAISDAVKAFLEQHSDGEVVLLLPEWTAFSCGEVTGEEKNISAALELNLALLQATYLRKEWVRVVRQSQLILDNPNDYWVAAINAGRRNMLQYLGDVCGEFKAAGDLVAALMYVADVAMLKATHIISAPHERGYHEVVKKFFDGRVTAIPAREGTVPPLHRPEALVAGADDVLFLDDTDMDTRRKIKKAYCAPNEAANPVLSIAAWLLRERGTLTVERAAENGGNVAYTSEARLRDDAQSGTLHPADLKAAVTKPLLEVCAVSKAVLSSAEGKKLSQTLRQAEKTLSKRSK
# [8] = target: T4, Tyrosyl-tRNA synthetase, putative (Trypanosoma cruzi (strain CL Brener)); experiment: Trypanosoma cruzi tyrosyl tRNA synthetase (TcYRS) SOP; format: functional; settings: 30 µM
# [9] = target: Chromo domain-containing protein 1 (Saccharomyces cerevisiae (strain ATCC 204508 / S288c) (Baker's yeast)) (UniProt P32657); experiment: ScCHD-1 Enzyme Inhibition Assay; format: functional; settings: 30 µM; further: in the data most compounds retested in dose-response had high values
# Sequence of Chromo domain-containing protein 1 (Saccharomyces cerevisiae (strain ATCC 204508 / S288c) (Baker's yeast)) (P32657 whole entry, the tested form may be a part): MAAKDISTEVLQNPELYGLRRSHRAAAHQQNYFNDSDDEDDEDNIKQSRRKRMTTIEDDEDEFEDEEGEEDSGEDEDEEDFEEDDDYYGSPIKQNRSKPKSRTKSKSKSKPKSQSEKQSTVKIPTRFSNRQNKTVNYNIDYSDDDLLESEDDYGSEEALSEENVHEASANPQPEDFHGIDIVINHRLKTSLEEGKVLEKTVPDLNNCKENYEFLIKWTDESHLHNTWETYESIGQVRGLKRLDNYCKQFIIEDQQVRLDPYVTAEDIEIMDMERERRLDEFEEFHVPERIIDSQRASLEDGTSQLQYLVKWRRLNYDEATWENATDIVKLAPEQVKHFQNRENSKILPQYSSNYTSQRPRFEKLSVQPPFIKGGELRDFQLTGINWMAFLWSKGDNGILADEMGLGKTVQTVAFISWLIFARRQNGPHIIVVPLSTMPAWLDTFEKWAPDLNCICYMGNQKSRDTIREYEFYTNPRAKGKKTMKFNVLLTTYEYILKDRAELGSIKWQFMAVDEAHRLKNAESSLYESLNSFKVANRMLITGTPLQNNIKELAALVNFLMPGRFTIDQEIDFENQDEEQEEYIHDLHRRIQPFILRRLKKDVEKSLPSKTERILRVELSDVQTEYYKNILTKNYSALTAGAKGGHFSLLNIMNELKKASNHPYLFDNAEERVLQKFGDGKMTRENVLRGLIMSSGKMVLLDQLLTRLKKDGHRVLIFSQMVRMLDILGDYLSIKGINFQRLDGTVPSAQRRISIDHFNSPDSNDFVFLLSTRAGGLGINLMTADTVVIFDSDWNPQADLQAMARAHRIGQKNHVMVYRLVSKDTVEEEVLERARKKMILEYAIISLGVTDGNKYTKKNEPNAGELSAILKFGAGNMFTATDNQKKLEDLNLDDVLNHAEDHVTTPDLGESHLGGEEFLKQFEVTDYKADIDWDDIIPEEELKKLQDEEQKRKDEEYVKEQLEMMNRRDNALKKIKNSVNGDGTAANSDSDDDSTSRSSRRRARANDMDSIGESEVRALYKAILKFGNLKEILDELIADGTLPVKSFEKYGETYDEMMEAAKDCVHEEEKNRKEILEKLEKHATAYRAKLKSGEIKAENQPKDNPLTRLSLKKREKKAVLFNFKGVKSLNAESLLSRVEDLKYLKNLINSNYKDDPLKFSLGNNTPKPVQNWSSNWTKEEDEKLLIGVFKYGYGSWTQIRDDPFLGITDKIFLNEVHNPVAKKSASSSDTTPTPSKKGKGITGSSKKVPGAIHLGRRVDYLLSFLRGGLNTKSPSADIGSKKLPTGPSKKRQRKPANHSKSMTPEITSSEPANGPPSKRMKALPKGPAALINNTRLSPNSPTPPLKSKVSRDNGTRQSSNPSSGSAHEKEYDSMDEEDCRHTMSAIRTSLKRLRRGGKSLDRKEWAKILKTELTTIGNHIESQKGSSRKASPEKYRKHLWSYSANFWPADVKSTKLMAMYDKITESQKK
# Sequence of Protein translocase subunit SecA (Escherichia coli (strain K12)) (P10408 whole entry): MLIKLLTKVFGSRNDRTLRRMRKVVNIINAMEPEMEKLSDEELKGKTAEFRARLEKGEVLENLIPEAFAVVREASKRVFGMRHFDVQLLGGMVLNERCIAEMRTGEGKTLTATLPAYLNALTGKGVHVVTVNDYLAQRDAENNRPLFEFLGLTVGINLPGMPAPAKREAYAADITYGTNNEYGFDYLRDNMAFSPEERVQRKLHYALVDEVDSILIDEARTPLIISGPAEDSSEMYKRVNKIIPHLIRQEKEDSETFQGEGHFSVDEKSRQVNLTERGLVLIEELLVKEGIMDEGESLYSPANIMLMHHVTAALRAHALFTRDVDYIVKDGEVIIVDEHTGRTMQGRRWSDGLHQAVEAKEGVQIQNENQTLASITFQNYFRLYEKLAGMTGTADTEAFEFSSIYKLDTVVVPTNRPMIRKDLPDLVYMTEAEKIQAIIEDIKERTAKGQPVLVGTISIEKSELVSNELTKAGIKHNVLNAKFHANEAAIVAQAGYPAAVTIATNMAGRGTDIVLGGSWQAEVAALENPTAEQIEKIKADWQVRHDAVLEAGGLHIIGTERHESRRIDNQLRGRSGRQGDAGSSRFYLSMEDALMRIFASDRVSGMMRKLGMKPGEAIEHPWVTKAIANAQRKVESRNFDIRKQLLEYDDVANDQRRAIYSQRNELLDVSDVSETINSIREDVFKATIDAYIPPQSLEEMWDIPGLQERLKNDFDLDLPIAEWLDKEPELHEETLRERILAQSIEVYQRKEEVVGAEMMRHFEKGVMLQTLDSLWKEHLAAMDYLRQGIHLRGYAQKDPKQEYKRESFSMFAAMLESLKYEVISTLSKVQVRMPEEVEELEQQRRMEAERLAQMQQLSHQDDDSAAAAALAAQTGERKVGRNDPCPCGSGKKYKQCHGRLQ
Compound,Percent Effect [1] [%],Percent Effect [2] [%],Percent Effect [3] [%],Percent Effect [4] [%],Percent Effect (Trypanosoma cruzi) [%],Percent Effect [5] [%],Percent Effect [6] [%],Percent Effect (Homo sapiens) [%],Percent Effect [7] [%],Percent Effect [8] [%],Percent Effect [9] [%]
CC(C)S(=O)(=O)NCC1CCCN(C(=O)c2ccc3c(c2)CCC3)C1 (stereo not given),-5.88,5.48,5.06,-5.74,0.588,-2.27,7.28,16.7,1.07,7.5,-5.72
FC(F)(F)COCCN1CCN(c2ccc3nncn3n2)CC1,-4.65,10.4,0.707,9.49,4.87,-3.92,2.87,-15.5,5.83,14.6,-6.46
O=C(Cc1ccccc1F)N1C[C@@H]2COC[C@]2(COc2cccnc2)C1,-2.71,8.11,2.48,0.934,-1.66,10.5,17.5,-1.09,3.24,12.8,-2.39
Cc1occc1C(=O)N1CCC2(CCC(=O)N(CC(N)=O)C2)CC1,-6.56,-4.17,0.341,3.65,-3.6,2.21,10.9,3,-2.1,-7.69,-2.07
Cc1ccc(OCC(=O)NCC(C)C)nc1,-6.24,13.7,-6.5,6.61,6.94,1.2,4.37,1.54,8.33,11.1,-8.95
Cc1ccc(CC(=O)N2CSCC2C(=O)N(C)Cc2ccco2)o1 (stereo not given),-2.18,2.63,17.7,-8.06,-2.89,3.24,7.02,-5.97,3.45,1.24,-0.996
CC(NC(=O)Nc1cc(F)ccc1N1CCCCC1)c1nncn1C (stereo not given),-4.95,5.41,-5.33,-3.53,-3.49,2.81,-3.78,1.69,1.48,1.24,-2.66
Cc1nc(CN2C(=O)COC3(CCN(Cc4nccs4)CC3)C2C)cs1 (stereo not given),-1.57,0,-5.34,5.68,4.56,-4.39,2.48,-3.19,6.25,13.6,-5.58
Cc1ccc(N2CCCC(NCc3ccc(C)o3)C2)nn1 (stereo not given),-0.735,6.33,1.51,-2.46,4,-1.5,28.8,-8.15,5.21,10.1,-15.2
COc1cc(C(=O)Nc2nc(C)no2)ccc1C,-6.11,25.3,-1.3,-0.471,3.12,-4.56,4.83,33.2,7.39,26.6,-8.84
O=C(NCCN1CCOCC1)NCc1ncc(-c2ccccc2)o1,-2.93,2.67,-6.01,8.92,7.3,0,16.6,19.1,7.1,13.6,-0.412
O=C(CSC1=NS(=O)(=O)c2cc(F)ccc2N1)c1ccc(Cl)cc1,-1.43,0,2.41,-0.28,-5.42,4.52,6.44,11.1,4.23,11.5,-7.8
CN(C)C(=O)[C@@H]1CCO[C@@H]2CCN(CCc3ccccc3)C[C@@H]21,-1.12,10.8,-3.68,0.659,2.15,38.8,9.21,0.342,-4.95,15.8,-6.78
Cc1ncsc1C(=O)N(C)Cc1ccncc1,-4.37,10.5,3,-5.42,-6.58,-2.68,16,23.6,1.47,-7.32,-6
CCc1nc(C)c([C@H]2CN(C)C[C@@H]2C(=O)Nc2ccc(OC)cc2)[nH]1,-5.53,5.41,-1.46,2.65,1.16,-2.86,8.28,1.5,8.99,12.2,-4.67
CCC(=O)N1CCC(c2nnc(Cn3cccn3)n2C2CC2)CC1,-5.96,18.1,-4.09,12.6,2.23,-0.442,8.07,-1.41,4.21,12.8,-0.227
CCn1c(C)cc(C(=O)N2CCCC(c3nc(C)no3)C2)c1C (stereo not given),-3.15,15.6,3.61,-3.42,2.06,1.47,17.5,14.4,8.57,9.41,-22.5
COCC1CN(C(=O)c2cccn2C)Cc2ncnn2C1 (stereo not given),-5.41,5.2,0.668,11.3,9.34,4.14,8.32,9.25,-2.15,11.1,3.71
Cc1nc(CN2CCC(N(C)Cc3noc(C(C)C)n3)C2)cs1 (stereo not given),1.43,-24.7,-8.83,5.3,-5.68,-4.54,19,26,4.3,2.5,-4.7
CCS(=O)(=O)CCN1CCCC1c1noc(C2CC2)n1 (stereo not given),-0.786,20.2,-7.83,-3.74,-4.44,0,6.63,38.5,-0.493,-34.2,-7.2
